From PubChem BioAssay (NCI) come the findings set out here.

About 83,000 compounds went through this panel and 20% of them were active in at least one assay; those are over-represented in the sample as a whole.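 Testing used 96-well plates and a 48-hour single-concentration exposure. Example: -40 means 40% of the starting cells died.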 Values without a mark were called inactive. The source made the active and inactive calls. How the source made its calls: active means growth percent below 10; inactive means the rest.

Test systems include SR leukemia; RPMI-8226 leukemia; OVCAR-8 ovarian; OVCAR-5 ovarian; OVCAR-4 ovarian; SK-OV-3 ovarian; IGROV1 ovarian; OVCAR-3 ovarian; HS 578T breast; NCI/ADR-RES ovarian; T-47D breast; BT-549 breast; MDA-MB-435 melanoma; SW-620 colon; MCF7 breast; HCT-116 colon; HCC-2998 colon; KM12 colon.
What all share (experiment): NCI-60 one-dose screen, 48 h (100 = growth as untreated, 0 = no growth, -100 = all killed)
What all share (details): 10 µM unless noted

On to `COC(=O)CNC(=O)c1ccc(NC(=O)c2[nH]c(C)c(Cl)c2Cl)c(O[C@H]2CCNC2)c1`, for which the growth is 83.7% in the test with SR leukemia; 96.7% in the test with RPMI-8226 leukemia; 101% in the test on OVCAR-8 ovarian; 112% with OVCAR-5 ovarian; 110% with OVCAR-4 ovarian; 96.6% with SK-OV-3 ovarian. Moreover, the growth in the test on IGROV1 ovarian is 111%; in the test with OVCAR-3 ovarian, 114%; in the test on HS 578T breast, 92.8%; with NCI/ADR-RES ovarian, 112%; in the test on T-47D breast, 101%; in the test on BT-549 breast it was 102%. In addition, the growth is 105% in the test on MDA-MB-435 melanoma; 103% in the test with SW-620 colon; 105% in the test with MCF7 breast; 96.1% in the test on HCT-116 colon; 115% with HCC-2998 colon; 104% with KM12 colon.
For the molecule `CCCN1C(=O)N(CCC)C2C1NC(=S)N2/N=C/C=C/c1ccccc1OC` (centres undefined), the growth was 22% with SR leukemia; 19% in the test with RPMI-8226 leukemia; 12.2% in the test with OVCAR-8 ovarian; 26.7% in the test on OVCAR-5 ovarian; 55.2% with OVCAR-4 ovarian; 34.9% in the test with SK-OV-3 ovarian. Also, the growth with IGROV1 ovarian was 30.6%; in the test with OVCAR-3 ovarian, -20.9% (active); in the test on HS 578T breast, 9.95% (active); in the test with NCI/ADR-RES ovarian it was 9.94% (active); with T-47D breast, 40.3%; with BT-549 breast, 56%. Moreover, the growth is -56.1% (active) in the test on MDA-MB-435 melanoma; 22% in the test on SW-620 colon; 17.4% in the test on MCF7 breast; 18.3% in the test with HCT-116 colon; 20.3% in the test on HCC-2998 colon; 21.1% in the test with KM12 colon.
In the case of `O=c1oc2ccccc2cc1-c1nn(-c2ccccc2)cc1/C=N/Nc1nc(-c2ccccc2)c(N=Nc2ccccc2)s1`, the growth with SR leukemia is 21.9%; with RPMI-8226 leukemia it was 63.1%; in the test on OVCAR-8 ovarian it was 77.9%; in the test on OVCAR-5 ovarian, 102%; in the test on OVCAR-4 ovarian, 84.7%; in the test on SK-OV-3 ovarian, 82.8%. For the same molecule, the growth in the test with IGROV1 ovarian was 81.7%; in the test on OVCAR-3 ovarian it was 57.1%; with HS 578T breast, 87.5%; with NCI/ADR-RES ovarian, 63.7%; in the test on T-47D breast, 57.4%; with BT-549 breast, 61.8%. Also, the growth was -27.8% (active) in the test on MDA-MB-435 melanoma; 43.4% in the test with SW-620 colon; 44.3% in the test with MCF7 breast; 56.9% in the test on HCT-116 colon; 85.6% in the test on HCC-2998 colon; 44.7% in the test with KM12 colon.
For the molecule `[2H]C([2H])([2H])Oc1ccc(/C=C/C(=O)/C=C(O)/C=C/c2ccc(OC([2H])([2H])[2H])c(OC([2H])([2H])[2H])c2)cc1OC([2H])([2H])[2H]`, the growth in the test on SR leukemia was 18.6%; with RPMI-8226 leukemia, 6.79% (active); with OVCAR-8 ovarian, 21.8%; in the test with OVCAR-5 ovarian, 71.6%; with OVCAR-4 ovarian, 42.2%; in the test with SK-OV-3 ovarian, 39%. For the same molecule, the growth in the test with IGROV1 ovarian is 52.9%; with OVCAR-3 ovarian, 37.2%; in the test on HS 578T breast, 51.7%; with NCI/ADR-RES ovarian it was 41.5%; in the test with T-47D breast it was 21.8%; with BT-549 breast, 34.4%. Further, the growth with MDA-MB-435 melanoma is 12.3%; in the test on SW-620 colon, 27.4%; in the test on MCF7 breast it was 4.59% (active); with HCT-116 colon it was 5.1% (active); with HCC-2998 colon it was 76.4%; in the test on KM12 colon, 30.6%.
As for `COc1cc(/C=N/NC(=O)c2ccc3nc(-c4ccc(Cl)cc4)[nH]c3c2)cc(OC)c1OC`, the growth in the test on SR leukemia was 45.7%; in the test with RPMI-8226 leukemia, 19.9%; with OVCAR-8 ovarian, 60.5%; with OVCAR-5 ovarian it was 172%; in the test with OVCAR-4 ovarian, 102%; in the test on SK-OV-3 ovarian it was 87.8%. Besides, the growth in the test on IGROV1 ovarian is 68.4%; with OVCAR-3 ovarian, 61.6%; in the test with HS 578T breast it was 48.3%; in the test on NCI/ADR-RES ovarian, 106%; in the test with T-47D breast, 15.9%; with BT-549 breast, 70.7%. The growth in the test on MDA-MB-435 melanoma is 64%; in the test on SW-620 colon, 78.7%; with MCF7 breast it was 12.1%; with HCT-116 colon, 36.2%; with HCC-2998 colon, 80%; with KM12 colon, 61.8%.
On to `CN(C)CCOc1nc2c3cc([N+](=O)[O-])ccc3nn2c2ccccc12`, for which the growth in the test on SR leukemia was 7.43% (active); in the test on RPMI-8226 leukemia it was 41.8%; with OVCAR-8 ovarian, 31.5%; in the test with OVCAR-5 ovarian, 58.6%; with OVCAR-4 ovarian it was 62.4%; with SK-OV-3 ovarian it was 34.9%. The growth in the test with IGROV1 ovarian was 29.8%; with OVCAR-3 ovarian it was 63.7%; in the test with HS 578T breast it was 69.8%; in the test on NCI/ADR-RES ovarian, 37%; in the test with T-47D breast it was 46.5%; in the test on BT-549 breast, 69.6%. Further, the growth in the test with MDA-MB-435 melanoma is 82.4%; in the test with SW-620 colon, 20.4%; in the test with MCF7 breast it was 16.7%; with HCT-116 colon, 16.7%; with HCC-2998 colon, 54.6%; with KM12 colon, 41.9%.
Take `Oc1cccc2c1NCCC2`: the growth in the test on SR leukemia is 27.2%; in the test on RPMI-8226 leukemia it was 14.9%; with OVCAR-8 ovarian, 19.9%; in the test on OVCAR-5 ovarian, 44.7%; in the test with OVCAR-4 ovarian it was 17.9%; in the test on SK-OV-3 ovarian, 20.4%. In addition, the growth was 18.3% in the test on IGROV1 ovarian; 4.94% (active) with OVCAR-3 ovarian; 24.3% in the test on HS 578T breast; 23.7% with NCI/ADR-RES ovarian; 22.1% in the test on T-47D breast; 39.1% with BT-549 breast. In addition, the growth is 15.4% in the test with MDA-MB-435 melanoma; 19.9% in the test on SW-620 colon; 13.1% with MCF7 breast; 8.94% (active) in the test on HCT-116 colon; 32.8% with HCC-2998 colon; 20.7% with KM12 colon.
With `CN1CCN(Cc2ccc(NC(=O)c3cncc(C#Cc4cnc(N)c5ncccc45)c3)cc2Cl)CC1`, the growth in the test with SR leukemia was -1.93% (active); in the test on RPMI-8226 leukemia, 73.1%; with OVCAR-8 ovarian it was 101%; in the test with OVCAR-5 ovarian, 95.1%; with OVCAR-4 ovarian it was 104%; in the test with SK-OV-3 ovarian it was 109%. Moreover, the growth with IGROV1 ovarian is 110%; in the test with OVCAR-3 ovarian, 116%; with HS 578T breast, 80.1%; in the test on NCI/ADR-RES ovarian it was 74.9%; with T-47D breast it was 121%; in the test with BT-549 breast it was 105%. Moreover, the growth in the test on MDA-MB-435 melanoma is 94.2%; in the test with SW-620 colon, 2.96% (active); with MCF7 breast it was 65.6%; in the test on HCT-116 colon, 14.6%; with HCC-2998 colon it was 106%; in the test on KM12 colon, 23%.
